# Measured values taken from PubChem BioAssay (Tox21).
# Where “and” joins values, the source holds several entries; their conditions need not be identical. Equal entries are not always repeated. Records with an inconclusive call do not appear. A call without a number means that no potency is given here. The source holds several records for some structures; these can differ, active in one and inactive in another. Calls of active or inactive are those of the source. Unless noted, calls come from the whole dose curve; as a rule, active = well fitted curve in the direction sought with a large enough effect in the repeat runs; inconclusive = weak or mixed curves; inactive = no such curve, though single readings can be large; an effect the other way counts as inactive or inconclusive.
# Legend:
# [1] = qHTS assay to identify small molecule agonists of the RXR signaling pathway - cell viability counter screen (AID 1159529); note: nearly all actives have a fitted effect of over 50% in size; note: potency is the fitted concentration of half-maximal effect
# Summary of the method: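 Viability read-out for the RXR-alpha agonist qHTS: luminescent CellTiter-Glo signal after 30 min at RT. HEK 293T bla reporter cells, 2% charcoal-stripped FBS, 16 hr compound incubation; tetraoctyl ammonium bromide as cytotoxic control.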
# [2] = qHTS assay to identify small molecule antagonists of the retinoid acid receptor (RAR) signaling pathway - cell viability counter screen (AID 1159551); note: nearly all actives have a fitted effect of over 35% in size
# Summary of the method: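 Measured by luminescent ATP detection, viability reflects C3RL4 cells treated 6 h at 37 C with test chemicals in the presence of 1 uM (final) retinol.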
# [3] = qHTS assay to identify small molecule antagonists of the estrogen related receptor (ERR) signaling pathway from Tox21 library - cell viability counter screen (AID 1224834); note: nearly all actives have a fitted effect of over 30% in size; note: potency is the fitted concentration of half-maximal effect
# Summary of the method: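 Seeded ERR cells were rested 6 h at 37 C/5% CO2 before compounds, positive and negative controls or DMSO were added. Incubation continued for 17.5 h, and viability was then quantified by CellTiter-Fluor fluorescence.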
# [4] = target: Luciferin 4-monooxygenase (Photinus pyralis) (UniProt P08659); test: qHTS assay to identify small molecule inhibitors of firefly luciferase (AID 1224835); note: nearly all actives have a fitted effect of over 25% in size; note: potency is the fitted concentration of half-maximal effect
# Sequence of Luciferin 4-monooxygenase (Photinus pyralis) (P08659 whole entry, looked up): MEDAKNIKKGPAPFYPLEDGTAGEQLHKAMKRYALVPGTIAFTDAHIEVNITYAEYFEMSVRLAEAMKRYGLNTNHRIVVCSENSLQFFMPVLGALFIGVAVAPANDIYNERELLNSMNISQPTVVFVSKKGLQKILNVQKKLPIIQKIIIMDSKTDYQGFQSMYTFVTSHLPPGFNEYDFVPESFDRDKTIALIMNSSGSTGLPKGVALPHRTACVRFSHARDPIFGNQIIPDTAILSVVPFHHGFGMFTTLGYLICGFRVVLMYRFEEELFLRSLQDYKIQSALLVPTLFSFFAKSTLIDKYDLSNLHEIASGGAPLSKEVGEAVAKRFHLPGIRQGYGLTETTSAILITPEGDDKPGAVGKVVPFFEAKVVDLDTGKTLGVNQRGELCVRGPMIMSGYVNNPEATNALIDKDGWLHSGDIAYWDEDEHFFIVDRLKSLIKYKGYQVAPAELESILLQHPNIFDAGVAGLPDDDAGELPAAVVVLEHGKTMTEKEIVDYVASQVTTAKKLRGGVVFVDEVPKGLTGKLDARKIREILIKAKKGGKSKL
# Summary of the method: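 Quantitative HTS format; KM concentrations of both substrates. Purified P. pyralis FLuc activity quantified from luminescence images.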
# [5] = qHTS assay to identify small molecule agonists of the constitutive androstane receptor (CAR) signaling pathway - cell viability counter screen (AID 1224836); note: nearly all actives have a fitted effect of over 45% in size; note: potency is the fitted concentration of half-maximal effect
# Summary of the method: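 Multiplexed viability check: HepG2-CYP2B6-hCAR cells, 15-point compound dosing, 0.75 uM PK11195 final, 23 h at 37 C, CellTiter-Fluor fluorescence.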
# [6] = qHTS assay to identify small molecule antagonists of the constitutive androstane receptor (CAR) signaling pathway - cell viability counter screen (AID 1224837); note: nearly all actives have a fitted effect of over 45% in size; note: potency is the fitted concentration of half-maximal effect
# Summary of the method: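 To flag cytotoxic false antagonists, HepG2 hCAR/CYP2B6-2.2kb cells were treated 23 hr with 15-concentration compound series and 50 nM CITCO at 37 C/5% CO2; CellTiter-Fluor fluorescence was the measured end point.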
# [7] = target: Nuclear receptor subfamily 1 group I member 3 (Homo sapiens) (UniProt Q14994); test: qHTS assay to identify small molecule antagonists of the constitutive androstane receptor (CAR) signaling pathway (AID 1224838);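 note: HepG2 cells stably expressing hCAR with CYP2B6 luciferase reporter stimulated by CITCO; nearly all actives have a fitted effect of over 40% in size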; note: potency is the fitted concentration of half-maximal effect
# Sequence of Nuclear receptor subfamily 1 group I member 3 (Homo sapiens) (Q14994 whole entry, looked up): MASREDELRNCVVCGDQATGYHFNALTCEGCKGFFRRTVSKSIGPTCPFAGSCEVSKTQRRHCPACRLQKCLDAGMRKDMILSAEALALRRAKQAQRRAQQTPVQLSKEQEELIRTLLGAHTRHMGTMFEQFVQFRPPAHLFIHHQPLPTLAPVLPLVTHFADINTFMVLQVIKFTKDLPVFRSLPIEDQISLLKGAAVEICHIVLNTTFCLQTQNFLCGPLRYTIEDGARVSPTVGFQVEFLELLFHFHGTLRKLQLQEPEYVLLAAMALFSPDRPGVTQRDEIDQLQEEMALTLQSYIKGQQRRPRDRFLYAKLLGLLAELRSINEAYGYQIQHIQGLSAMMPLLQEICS
# Summary of the method: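 Human hepatoma HepG2 cells expressing hCAR and a CYP2B6 promoter (2.2 kb) luciferase construct; compound titration (15 points) with 50 nM CITCO final, 24 h at 37 C/5% CO2; luminescence via ONE-Glo after 30 min at room temperature.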
# [8] = target: Nuclear receptor subfamily 1 group I member 3 (Homo sapiens) (UniProt Q14994); test: qHTS assay to identify small molecule agonists of the constitutive androstane receptor (CAR) signaling pathway (AID 1224839); note: nearly all actives have a fitted effect of over 15% in size; note: potency is the fitted concentration of half-maximal effect;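 for activation: HepG2 cells stably carrying human CAR and a CYP2B6 luciferase reporter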
# Summary of the method: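 Using human hepatoma HepG2 cells engineered with hCAR and a CYP2B6-2.2kb reporter, 15-concentration compound series were incubated 24 h alongside PK11195 at 0.75 uM final, with luminescence quantified afterwards.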
# [9] = qHTS assay to identify small molecule antagonists of the estrogen related receptor signaling pathway with the pleiotropic PPARgamma coactivator (PGC) from Tox21 10K library - cell viability counter screen (AID 1224840; active = well fitted cell-killing curve with a large enough effect in the repeat runs, not every such curve was filed as active; note: nearly all actives have a fitted effect of over 40% in size; note: potency is the fitted concentration of half-maximal effect)
# Summary of the method: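 Seeded PGC/ERR cells (2,000/well, 6 h, 37 C/5% CO2) get compound by pin tool; 17.5 h incubation at 37 C; CellTiter-Fluor added, 30 min, fluorescence measured.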
# [10] = target: Thyrotropin receptor (Homo sapiens) (UniProt P16473); test: qHTS assay to identify small molecule agonists of the thyroid stimulating hormone receptor (TSHR) signaling pathway (AID 1224843; calls by dose curve; note: nearly all actives have a fitted effect of over 45% in size; note: potency is the fitted concentration of half-maximal effect)
# Sequence of Thyrotropin receptor (Homo sapiens) (P16473 whole entry, looked up): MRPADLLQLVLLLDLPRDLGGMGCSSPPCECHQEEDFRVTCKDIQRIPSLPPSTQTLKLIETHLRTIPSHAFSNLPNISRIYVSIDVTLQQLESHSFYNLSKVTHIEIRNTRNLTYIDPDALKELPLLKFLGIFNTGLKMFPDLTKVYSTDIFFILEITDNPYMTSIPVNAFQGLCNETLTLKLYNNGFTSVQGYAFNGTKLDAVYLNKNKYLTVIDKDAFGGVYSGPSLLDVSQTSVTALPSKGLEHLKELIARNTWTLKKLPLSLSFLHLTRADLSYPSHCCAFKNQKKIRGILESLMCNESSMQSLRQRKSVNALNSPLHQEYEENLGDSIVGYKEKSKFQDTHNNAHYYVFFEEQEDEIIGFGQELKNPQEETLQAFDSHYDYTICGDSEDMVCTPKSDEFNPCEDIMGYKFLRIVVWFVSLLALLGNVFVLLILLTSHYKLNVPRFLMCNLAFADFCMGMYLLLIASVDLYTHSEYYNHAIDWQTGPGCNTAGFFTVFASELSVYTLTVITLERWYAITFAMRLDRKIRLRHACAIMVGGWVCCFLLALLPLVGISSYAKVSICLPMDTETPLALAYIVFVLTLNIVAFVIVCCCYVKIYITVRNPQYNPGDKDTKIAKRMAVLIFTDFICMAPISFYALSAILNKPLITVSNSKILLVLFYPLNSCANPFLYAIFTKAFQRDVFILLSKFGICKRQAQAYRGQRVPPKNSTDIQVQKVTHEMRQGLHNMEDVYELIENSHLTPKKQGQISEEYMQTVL
# Summary of the method: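 Using 15 concentrations per compound in triplicate, cAMP production was monitored in TSHR-HEK293 cells after 30 min compound incubation at RT; HTRF reagents followed, with fluorescence intensity recorded after 1 h.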
# [11] = qHTS assay to identify small molecule agonists of the hypoxia (HIF-1) signaling pathway - cell viability counter screen (AID 1224844; calls by dose curve; note: nearly all actives have a fitted effect of over 50% in size; note: potency is the fitted concentration of half-maximal effect)
# Summary of the method: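 HRE-bla ME-180; 0.5% dFBS; cpd 17 h, 37C, 5% CO2; CellTiter-Glo lum., 30 min RT, post-FRET read, same wells.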
# [12] = qHTS assay to identify small molecule antagonists of the retinoic acid receptor (RAR) signaling pathway (AID 1159552; note: nearly all actives have a fitted effect of over 50% in size; note: potency is the fitted concentration of half-maximal effect)
# Summary of the method: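 Using a RARE-driven luciferase construct in C3RL4 cells, retinol at 1 uM final provided the agonist stimulus while compounds were co-applied. After 6 hours at 37 C, luminescence was recorded to flag inhibitors of retinol signaling.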
# [13] = qHTS assay to identify small molecule agonists of the retinoic acid receptor (RAR) signaling pathway (AID 1159553); conditions: C3RL4 RARE luciferase reporter, agonist, 6 h; activation: at 73.3 µM (top of the series) unless noted; note: potency is the fitted concentration of half-maximal effect
# Summary of the method: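 6 hr compound exposure (DMSO vehicle) of overnight-plated C3RL4 RARE-luc cells at 37 C; luminescence quantified after 30 min RT with luciferase reagent.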
# [14] = qHTS assay to identify small molecule antagonists of the estrogen related receptor signaling pathway with the pleiotropic PPARgamma coactivator (PGC) from Tox21 10K library (AID 1224841; call rule not given here; note: actives are mostly falling curves and most rising ones were filed inactive; nearly all actives have a fitted effect of over 50% in size; note: potency is the fitted concentration of half-maximal effect)
# Summary of the method: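 Test chemicals dissolved in DMSO were applied to pre-incubated (6 h) PGC/ERR cells at 2,000 cells/well for an 18 h, 37 C treatment; reporter luminescence was then read using One-Glo.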
# [15] = qHTS assay to identify small molecule agonists of the estrogen related receptor signaling pathway with the pleiotropic PPARgamma coactivator (PGC) from Tox21 10K library (AID 1224842); note: nearly all actives have a fitted effect of over 15% in size; note: potency is the fitted concentration of half-maximal effect
# Summary of the method: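 PGC/ERR reporter cells (NTP line) were seeded 2,000 per well, rested 6 h at 37 C/5% CO2, then pin-dosed with compounds in DMSO for 18 h at 37 C; luciferase read by One-Glo luminescence after 30 min at room temperature.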
# [16] = qHTS assay to identify small molecule antagonists of the estrogen related receptor (ERR) signaling pathway (AID 1224819)
# Summary of the method: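 Compounds dissolved in DMSO were pin-transferred onto ERR cells that had been plated 6 h earlier, and cells were then incubated 18 h at 37 C; signal was luciferase luminescence via One-Glo.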
# [17] = qHTS assay to identify small molecule agonists of the estrogen related receptor (ERR) signaling pathway (AID 1224820)
# Summary of the method: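 Luminescence readout (One-Glo, 30 min RT) from NTP-supplied ERR cell line exposed to compounds for 18 h at 37 C. Cells seeded 2,000 per well and pre-incubated 6 h before pin-tool compound transfer.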
# [18] = test system: estrogen-related receptor alpha (ERRalpha) with PGC-1alpha coactivator, human; test: qHTS assay to identify small molecule antagonists of the estrogen related receptor signaling pathway with the pleiotropic PPARgamma coactivator (PGC) (AID 1224821; calls by dose curve)
# Summary of the method: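 PGC/ERR reporter cells; 6 h pre-incubation 37 C/5% CO2; pin-tool compound in DMSO, 18 h 37 C; One-Glo added, 30 min RT; luminescence read. qHTS antagonist mode.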
# [19] = qHTS assay to identify small molecule antagonists of the estrogen related receptor signaling pathway with the pleiotropic PPARgamma coactivator (PGC) cell viability counter screen (AID 1224822)
# Summary of the method: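 Counter screen for cell viability: PGC/ERR cells, 6 h pre-incubation after plating, 17.5 h compound exposure at 37 C, fluorescence from CellTiter-Fluor after 30 min.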
# [20] = qHTS assay to identify small molecule agonists of the estrogen related receptor signaling pathway with the pleiotropic PPARgamma coactivator (PGC) (AID 1224823)
# Summary of the method: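 Luminescence readout (One-Glo, 30 min RT) from PGC/ERR cell line treated 18 h at 37 C with pin-tool-delivered DMSO compound solutions; cells plated 6 h before dosing. Quantitative HTS format.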
SMILES,Potency [1],Potency [2],Potency [3],Potency [4],Potency [5],Potency [6],Potency [7],Potency [8],Potency [9],Potency [10],Potency [11],Potency [12],Potency [13],Potency [14],Potency [15],Potency [16],outcome [17],Potency [18],Potency [19],outcome [20]
Cc1ccc([N+](=O)[O-])cc1,inactive,inactive,inactive,inactive,inactive,inactive,inactive,inactive,inactive,inactive,inactive,–,–,–,–,–,–,–,–,–
CC(C)(c1ccccc1)c1ccc(O)cc1,43.3 µM (active) and 54.9 µM (active),inactive,–,–,–,inactive,inactive,27.1 µM (active) and 13.7 µM (active),inactive,60.6 µM (active) and 54.5 µM (active),–,61.1 µM (active),inactive,–,–,–,–,–,–,–
CCNc1nc(Cl)nc(NC(C)(C)C#N)n1,inactive,inactive,inactive,inactive,–,inactive,inactive,inactive,inactive,inactive,inactive,–,–,–,–,–,–,–,–,–
Cc1cccc(N=Nc2ccc(N(C)C)cc2)c1,inactive,–,27.3 µM (active),–,–,–,inactive,2.78 µM (active) and 3.06 µM (active),–,–,inactive,inactive,69.8 nM (active) and 34.4 µM (active),inactive,1.56 µM (active) and 2.73 µM (active),–,–,–,–,–
CNC(=O)CSP(=S)(OC)OC,inactive,–,inactive,–,–,inactive,inactive,inactive,inactive,inactive,inactive,–,–,–,–,–,–,–,–,–
CCC/C=N/O,inactive,–,inactive,–,inactive,inactive,inactive,inactive,inactive,–,inactive,–,–,–,–,–,–,–,–,–
Nc1ccc([N+](=O)[O-])cc1N,inactive,–,48.5 µM (active) and 24.3 µM (active),79.6 µM (active),48.5 µM (active),61.1 µM (active) and 27.3 µM (active),–,–,43.2 µM (active),–,21.9 µM (active) and inactive,13.7 µM (active) and inactive,68.5 µM (active) and 68.6 µM (active),inactive,inactive,–,–,–,–,–
N#Cc1nn(-c2c(Cl)cc(C(F)(F)F)cc2Cl)c(N)c1S(=O)C(F)(F)F (stereo not given),inactive,–,27.5 µM (active) and 29.8 µM (active),–,–,inactive,inactive,inactive,inactive,inactive,inactive,–,inactive,7.74 µM (active) and 21.1 µM (active),inactive,–,–,–,–,–
O=[N+]([O-])c1ccc(Cl)c([N+](=O)[O-])c1,24.9 µM (active) and 24.5 µM (active),–,24.7 µM (active) and 38.6 µM (active),–,19.6 µM (active) and 24.3 µM (active),22 µM (active) and 17.2 µM (active),19.6 µM (active) and 15.4 µM (active),inactive,49.3 µM (active) and 27.3 µM (active),–,19.8 µM (active) and 13.8 µM (active),13.9 µM (active) and 12.2 µM (active),–,–,inactive,–,–,–,–,–
CCCCC(C#N)(Cn1cncn1)c1ccc(Cl)cc1 (stereo not given),inactive,–,inactive,–,inactive,inactive,inactive,inactive,inactive,–,inactive,inactive,inactive,inactive,inactive,–,–,–,–,–
CN(C)c1nc(=O)n(C2CCCCC2)c(=O)n1C,inactive,–,inactive,inactive,inactive,inactive,inactive,inactive,inactive,inactive,inactive,–,–,–,–,–,–,–,–,–
CCC1(c2ccc(N)cc2)CCC(=O)NC1=O (stereo not given),inactive,–,inactive,–,–,inactive,–,–,inactive,–,inactive,–,–,inactive,inactive,inactive,inactive,inactive,inactive,inactive
O=C1Nc2ccc(Cl)cc2C(c2ccccc2)=NC1O (stereo not given),inactive,–,inactive,inactive,–,inactive,inactive,inactive,inactive,inactive,inactive,inactive,inactive,inactive,inactive,–,–,–,–,–
O=[N+]([O-])c1ccc(Nc2ccccc2)cc1,–,–,27.5 µM (active) and 30.6 µM (active),–,48.9 µM (active),30.9 µM (active),inactive,inactive,–,inactive,inactive,inactive,inactive,inactive,inactive,–,–,–,–,–
O=C1CCCO1,inactive,–,inactive,–,–,inactive,inactive,inactive,inactive,inactive,inactive,inactive,inactive,inactive,inactive,–,–,–,–,–
O=NN(c1ccccc1)c1ccccc1,inactive,–,inactive,inactive,–,inactive,–,–,inactive,inactive,inactive,inactive,inactive,–,–,–,–,–,–,–
O=C(O)CF,inactive,–,inactive,–,–,inactive,–,–,inactive,inactive,inactive,–,–,–,–,–,–,–,–,–
COc1ccc(C=O)cc1OC,inactive,–,inactive,inactive,–,inactive,inactive,inactive,inactive,–,inactive,inactive,inactive,inactive,inactive,–,–,–,–,–
c1ccc(C2CO2)cc1 (stereo not given),inactive,–,inactive,inactive,inactive,inactive,–,–,inactive,inactive,inactive,–,–,–,–,–,–,–,–,–
Clc1cccc(Cl)c1,inactive,–,inactive,–,inactive,inactive,inactive,inactive,inactive,inactive,inactive,inactive,inactive,inactive,inactive,–,–,–,–,–
